In the supplement of paper PMC6805474:

Key:
[1] = system: Schistosoma mansoni schistosomula (LE); assay: XTT viability relative to DMSO control; higher = more viable (less active); conditions: 72 h; 10 µM
Procedure: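 XTT/PMS was then added for a further 24 h (72 h total) and A450 was read. % viability = (sample - heat-killed control)/(DMSO control - heat-killed control) x 100, from duplicate wells in two independent experiments.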

[2] = system: Schistosoma mansoni schistosomula (NMRI); assay: phenotypic severity score (0-4); higher = more antischistosomal effect, active = 2 or more; conditions: 10 µM
[3] = system: Schistosoma mansoni schistosomula (Liberian); assay: drug effect (1 - score/DMSO control score) (fraction); higher = more antischistosomal effect, active = 0.5 or more; extreme values may be limits of the assay; conditions: 10 µM
Outline: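 Drug effect was calculated by comparing the mean score of the test wells with the mean score of the DMSO wells, and any negative value was set to zero. Duplicate wells of 50 Liberian-strain S. mansoni schistosomula, mechanically transformed from cercariae and pre-incubated at least 12 h, received 10 µM compound in Medium 199 with 5% FCS at 37 °C, 5% CO2, with 0.1% DMSO in the comparison wells. Visual scoring at 10× took place at 24, 48 and 72 h on a quarter-point scale from 3 (normal) to 0 (dead), and a plate counted only if its DMSO wells averaged at least 2.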
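Wherever phenotypic severity score (0-4) is given: visual microscopic scoring of shape, motility and density changes versus 0.5% DMSO solvent controls, one point per descriptor, degeneracy or death scored 4, mean of duplicate wells.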

Question: How did the XTT viability [1] turn out when `Cc1nc(-c2ccccn2)nc(N2CCC(Cc3ccccc3)C2)c1Cl` (centres undefined) was run?
Answer: The XTT viability was -3.46%.

Question: What about the phenotypic severity score ([2]; 24 h) of the same compound?
Answer: The phenotypic severity score was 0 (inactive).

Question: What about the phenotypic severity score ([2]; 48 h) of the same compound?
Answer: The phenotypic severity score was 0 (inactive).

Question: What about the phenotypic severity score ([2]; 72 h) of the same compound?
Answer: The phenotypic severity score was 0 (inactive).

Question: What about the drug effect ([3]; 24 h) of the same compound?
Answer: The drug effect was 0.15 (inactive).

Question: And the drug effect ([3]; 48 h)?
Answer: Its drug effect is 0.1 (inactive).

Question: And the drug effect ([3]; 72 h)?
Answer: Its drug effect is 0.333 (inactive).

Question: Which results are given for `CC1(C)Cc2c(c(N3CCOCC3)nc3snc(Br)c23)CO1`?
Answer: XTT viability [1]: 71.5%; phenotypic severity score ([2]; 24 h): 0 (inactive); phenotypic severity score ([2]; 48 h): 0 (inactive); phenotypic severity score ([2]; 72 h): 0 (inactive); drug effect ([3]; 24 h): 0.0455 (inactive); drug effect ([3]; 48 h): 0.1 (inactive); drug effect ([3]; 72 h): 0.105 (inactive)

Question: For `COc1cccc(NC(=O)c2c(NC(=O)c3cccnc3)sc3c2CCC3)c1`, which XTT viability [1] is on record?
Answer: The XTT viability was 94.4%.

Question: What about the phenotypic severity score ([2]; 24 h) of the same compound?
Answer: The phenotypic severity score was 0 (inactive).

Question: What about the phenotypic severity score ([2]; 48 h) of the same compound?
Answer: The phenotypic severity score was 0 (inactive).

Question: And the phenotypic severity score ([2]; 72 h)?
Answer: The phenotypic severity score was 0 (inactive).

Question: And the drug effect ([3]; 24 h)?
Answer: Its drug effect is 0.25 (inactive).

Question: And the drug effect ([3]; 48 h)?
Answer: The drug effect was 0.222 (inactive).

Question: What about the drug effect ([3]; 72 h) of the same compound?
Answer: Its drug effect is 0.438 (inactive).

Question: Which results are given for `Cc1cnc(N2CCN[C@@H](Cc3ccccc3)C2)nc1Oc1ccc(-n2ccnc2)cc1`?
Answer: XTT viability [1]: 17.8%; phenotypic severity score ([2]; 24 h): 4 (active); phenotypic severity score ([2]; 48 h): 4 (active); phenotypic severity score ([2]; 72 h): 4 (active); drug effect ([3]; 24 h): 0.3 (inactive); drug effect ([3]; 48 h): 0.556 (active); drug effect ([3]; 72 h): 1 (active)

Question: Which results are given for `Cc1ccc(Oc2ccc(NC(=O)CNc3ccccc3N3CCCC3=O)cc2)cc1`?
Answer: XTT viability [1]: 77%; phenotypic severity score ([2]; 24 h): 2 (active); phenotypic severity score ([2]; 48 h): 2 (active); phenotypic severity score ([2]; 72 h): 0 (inactive); drug effect ([3]; 24 h): 0.2 (inactive); drug effect ([3]; 48 h): 0.333 (inactive); drug effect ([3]; 72 h): 0.556 (active)

Question: How did the XTT viability [1] turn out when `CC(=O)N(CCN(C(=O)c1ccc(F)cc1)c1ccccc1)c1ccccc1` was run?
Answer: The XTT viability was 117%.

Question: And the phenotypic severity score ([2]; 24 h)?
Answer: Its phenotypic severity score is 1 (inactive).

Question: And the phenotypic severity score ([2]; 48 h)?
Answer: The phenotypic severity score was 0 (inactive).

Question: What about the phenotypic severity score ([2]; 72 h) of the same compound?
Answer: The phenotypic severity score was 0 (inactive).

Question: And the drug effect ([3]; 24 h)?
Answer: Its drug effect is 0.1 (inactive).

Question: And the drug effect ([3]; 48 h)?
Answer: Its drug effect is 0.027 (inactive).

Question: And the drug effect ([3]; 72 h)?
Answer: Its drug effect is 0.0909 (inactive).

Question: For `O=C(c1ccc(F)cc1)N(CCNc1ccccc1)c1ccccc1`, which XTT viability [1] is on record?
Answer: The XTT viability was 126%.

Question: And the phenotypic severity score ([2]; 24 h)?
Answer: The phenotypic severity score was 1 (inactive).

Question: And the phenotypic severity score ([2]; 48 h)?
Answer: The phenotypic severity score was 0 (inactive).

Question: And the phenotypic severity score ([2]; 72 h)?
Answer: The phenotypic severity score was 1 (inactive).

Question: What about the drug effect ([3]; 24 h) of the same compound?
Answer: Its drug effect is 0.135 (inactive).

Question: What about the drug effect ([3]; 48 h) of the same compound?
Answer: The drug effect was 0.167 (inactive).

Question: And the drug effect ([3]; 72 h)?
Answer: Its drug effect is 0.25 (inactive).

Question: How did the XTT viability [1] turn out when `O=C(C1CCCCC1)N1CC(=O)N2CCc3ccccc3C2C1` (centres undefined) was run?
Answer: Its XTT viability is 97.3%.

Question: What about the phenotypic severity score ([2]; 24 h) of the same compound?
Answer: The phenotypic severity score was 4 (active).

Question: What about the phenotypic severity score ([2]; 48 h) of the same compound?
Answer: The phenotypic severity score was 4 (active).

Question: What about the phenotypic severity score ([2]; 72 h) of the same compound?
Answer: Its phenotypic severity score is 4 (active).

Question: And the drug effect ([3]; 24 h)?
Answer: Its drug effect is 0.3 (inactive).

Question: What about the drug effect ([3]; 48 h) of the same compound?
Answer: The drug effect was 0.351 (inactive).

Question: And the drug effect ([3]; 72 h)?
Answer: Its drug effect is 0.556 (active).

Question: With `COc1ccc(C2(C(=O)Nc3ccc(Br)cc3)CCCC2)cc1` as the compound, how does the XTT viability [1] read?
Answer: Its XTT viability is 91%.

Question: What about the phenotypic severity score ([2]; 24 h) of the same compound?
Answer: Its phenotypic severity score is 0 (inactive).

Question: What about the phenotypic severity score ([2]; 48 h) of the same compound?
Answer: Its phenotypic severity score is 0 (inactive).

Question: What about the phenotypic severity score ([2]; 72 h) of the same compound?
Answer: Its phenotypic severity score is 1 (inactive).

Question: And the drug effect ([3]; 24 h)?
Answer: Its drug effect is 0.25 (inactive).

Question: And the drug effect ([3]; 48 h)?
Answer: Its drug effect is 0.389 (inactive).

Question: What about the drug effect ([3]; 72 h) of the same compound?
Answer: Its drug effect is 0.5 (active).

Question: With `COC(=O)c1ccc(F)cc1NS(=O)(=O)c1cccc(-c2cnn(Cc3ccccc3)c2)c1` as the compound, how does the XTT viability [1] read?
Answer: Its XTT viability is 89.1%.

Question: What about the phenotypic severity score ([2]; 24 h) of the same compound?
Answer: The phenotypic severity score was 1 (inactive).

Question: What about the phenotypic severity score ([2]; 48 h) of the same compound?
Answer: The phenotypic severity score was 1 (inactive).

Question: What about the phenotypic severity score ([2]; 72 h) of the same compound?
Answer: Its phenotypic severity score is 1 (inactive).

Question: What about the drug effect ([3]; 24 h) of the same compound?
Answer: Its drug effect is 0.409 (inactive).

Question: And the drug effect ([3]; 48 h)?
Answer: The drug effect was 0.45 (inactive).

Question: What about the drug effect ([3]; 72 h) of the same compound?
Answer: Its drug effect is 0.455 (inactive).

Question: Which XTT viability [1] does the source give for `Cc1noc(C)c1C(=O)N1CCCC(c2[nH]c3c(C)cccc3c2-c2ccncc2)C1` (centres undefined) here?
Answer: The XTT viability was 67.5%.

Question: What about the phenotypic severity score ([2]; 24 h) of the same compound?
Answer: The phenotypic severity score was 4 (active).

Question: What about the phenotypic severity score ([2]; 48 h) of the same compound?
Answer: The phenotypic severity score was 4 (active).

Question: What about the phenotypic severity score ([2]; 72 h) of the same compound?
Answer: Its phenotypic severity score is 4 (active).

Question: And the drug effect ([3]; 24 h)?
Answer: Its drug effect is 0.35 (inactive).

Question: And the drug effect ([3]; 48 h)?
Answer: Its drug effect is 0.5 (active).

Question: And the drug effect ([3]; 72 h)?
Answer: Its drug effect is 0.778 (active).

Question: Which results are given for `COc1cccc(OCC(=O)c2ccc(Br)cc2)c1`?
Answer: XTT viability [1]: 101%; phenotypic severity score ([2]; 24 h): 0 (inactive); phenotypic severity score ([2]; 48 h): 0 (inactive); phenotypic severity score ([2]; 72 h): 0 (inactive); drug effect ([3]; 24 h): 0.182 (inactive); drug effect ([3]; 48 h): 0.2 (inactive); drug effect ([3]; 72 h): 0.127 (inactive)

Question: With `CN(C(=O)c1cc2c(-c3cncnc3)cccc2[nH]1)c1ccccc1` as the compound, how does the XTT viability [1] read?
Answer: The XTT viability was 102%.

Question: What about the phenotypic severity score ([2]; 24 h) of the same compound?
Answer: The phenotypic severity score was 0 (inactive).

Question: And the phenotypic severity score ([2]; 48 h)?
Answer: Its phenotypic severity score is 0 (inactive).

Question: What about the phenotypic severity score ([2]; 72 h) of the same compound?
Answer: The phenotypic severity score was 0 (inactive).

Question: What about the drug effect ([3]; 24 h) of the same compound?
Answer: The drug effect was 0.189 (inactive).

Question: And the drug effect ([3]; 48 h)?
Answer: The drug effect was 0.278 (inactive).

Question: What about the drug effect ([3]; 72 h) of the same compound?
Answer: Its drug effect is 0.375 (inactive).

Question: With `CC(C)c1ncc(-c2ccncc2)c([C@H]2CC[C@H](CNC(=O)c3cccnc3)CC2)n1` as the compound, how does the XTT viability [1] read?
Answer: Its XTT viability is 94%.

Question: What about the phenotypic severity score ([2]; 24 h) of the same compound?
Answer: Its phenotypic severity score is 0 (inactive).

Question: And the phenotypic severity score ([2]; 48 h)?
Answer: Its phenotypic severity score is 0 (inactive).

Question: What about the phenotypic severity score ([2]; 72 h) of the same compound?
Answer: The phenotypic severity score was 0 (inactive).

Question: And the drug effect ([3]; 24 h)?
Answer: Its drug effect is 0.05 (inactive).

Question: What about the drug effect ([3]; 48 h) of the same compound?
Answer: The drug effect was 0.0811 (inactive).

Question: What about the drug effect ([3]; 72 h) of the same compound?
Answer: The drug effect was 0.111 (inactive).

Question: Which XTT viability [1] does the source give for `CCCCN(CCCC)c1c(C#N)cc(S(=O)(=O)Nc2ccccc2)cc1C#N` here?
Answer: The XTT viability was 40.5%.

Question: What about the phenotypic severity score ([2]; 24 h) of the same compound?
Answer: Its phenotypic severity score is 0 (inactive).

Question: And the phenotypic severity score ([2]; 48 h)?
Answer: Its phenotypic severity score is 0 (inactive).

Question: And the phenotypic severity score ([2]; 72 h)?
Answer: Its phenotypic severity score is 0 (inactive).

Question: And the drug effect ([3]; 24 h)?
Answer: Its drug effect is 0.15 (inactive).

Question: What about the drug effect ([3]; 48 h) of the same compound?
Answer: Its drug effect is 0.135 (inactive).

Question: And the drug effect ([3]; 72 h)?
Answer: The drug effect was 0.273 (inactive).

Question: How did the XTT viability [1] turn out when `CCNC(=O)C(C)Nc1nc(-c2cccnc2)nc2sc(C)c(C)c12` (centres undefined) was run?
Answer: The XTT viability was 81.9%.

Question: And the phenotypic severity score ([2]; 24 h)?
Answer: Its phenotypic severity score is 0 (inactive).

Question: And the phenotypic severity score ([2]; 48 h)?
Answer: Its phenotypic severity score is 0 (inactive).

Question: What about the phenotypic severity score ([2]; 72 h) of the same compound?
Answer: Its phenotypic severity score is 0 (inactive).

Question: What about the drug effect ([3]; 24 h) of the same compound?
Answer: The drug effect was < 0 (inactive).

Question: What about the drug effect ([3]; 48 h) of the same compound?
Answer: Its drug effect is < 0 (inactive).

Question: And the drug effect ([3]; 72 h)?
Answer: The drug effect was 0.111 (inactive).

Question: Which results are given for `CCOc1ccccc1NC(C)C(=O)Nc1cc(C(F)(F)F)ccc1N1CCOCC1` (centres undefined)?
Answer: XTT viability [1]: 96%; phenotypic severity score ([2]; 24 h): 0 (inactive); phenotypic severity score ([2]; 48 h): 0 (inactive); phenotypic severity score ([2]; 72 h): 0 (inactive); drug effect ([3]; 24 h): 0.15 (inactive); drug effect ([3]; 48 h): 0.167 (inactive); drug effect ([3]; 72 h): 0.312 (inactive)
